From PubChem BioAssay AID652016 (National Center for Advancing Translational Sciences (NCATS), 2013) come the findings set out here.

The structures appear in SMILES notation. Results filed as inconclusive are left out. A call without a number means that no potency is given here. Active and inactive are the calls of the source. The call rests on the fitted dose curve; in most records, active means well fitted inhibition curve with a large enough effect; inconclusive means small, poorly fitted or top-dose-only effect; inactive means flat fitted curve, though single readings scatter.
Potency means the concentration at half of the fitted maximal effect.

Sequence of Luciferin 4-monooxygenase (Photinus pyralis) (P08659 whole entry, looked up): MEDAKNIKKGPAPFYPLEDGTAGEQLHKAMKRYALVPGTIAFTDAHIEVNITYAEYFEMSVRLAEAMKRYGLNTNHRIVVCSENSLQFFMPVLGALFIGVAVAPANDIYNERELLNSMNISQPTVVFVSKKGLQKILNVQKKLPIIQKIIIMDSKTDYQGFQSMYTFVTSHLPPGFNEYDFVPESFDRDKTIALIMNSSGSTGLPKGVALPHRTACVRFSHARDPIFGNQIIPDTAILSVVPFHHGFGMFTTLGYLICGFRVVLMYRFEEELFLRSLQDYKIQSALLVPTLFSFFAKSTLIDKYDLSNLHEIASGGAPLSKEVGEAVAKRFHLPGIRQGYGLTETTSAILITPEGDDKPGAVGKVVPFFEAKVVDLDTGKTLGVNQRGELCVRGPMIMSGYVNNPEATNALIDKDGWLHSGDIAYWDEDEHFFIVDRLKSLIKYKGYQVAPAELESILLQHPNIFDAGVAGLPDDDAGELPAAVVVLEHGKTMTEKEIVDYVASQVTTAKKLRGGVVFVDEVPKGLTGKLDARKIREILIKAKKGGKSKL

The target of this test is Luciferin 4-monooxygenase (Photinus pyralis) (UniProt P08659). Kind of test: qHTS Assay for Inhibitors of Firefly Luciferase from the GSK Published Protein Kinase Inhibitor Set. As to conditions: purified firefly luciferase, luminescence inhibition; series mostly up to 57.5 µM. The method in brief:
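Enzyme-level luminescence assay: compounds titrated (about 60uM down to 300pM) into substrate buffer (10uM ATP, 10uM D-luciferin, pH 7.5 Tris acetate with Mg, Tween-20, BSA), then 10nM firefly luciferase added; read after ~5 min.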
In general terms: In qHTS, concentration-response curves come from the screen itself.
As to `COc1cc2c(cc1Nc1nc(Nc3ccsc3C(N)=O)c3cc[nH]c3n1)N(C(=O)CN(C)C)CCC2`, the Potency result is “inactive”.
Take `CC(Oc1cc(-n2cnc3ccc(OCC4CCN(C)CC4)cc32)sc1C(N)=O)c1ccccc1C(F)(F)F` (stereo unspecified): the Potency entry is “inactive”.
For `NS(=O)(=O)c1ccc(Nc2cc(-c3ccc(O)c(F)c3)[nH]n2)cc1`, the Potency result is “inactive”.
Under `CN(C)c1ccc2[nH]c(O)c(C=Nc3ccc(S(N)(=O)=O)cc3)c2c1` stands “inactive”; under `Nc1nc(-c2ccc(F)cc2)c(-c2ccc3ncccc3n2)s1`, “inactive”; under `COc1cc(C)c(NC(=O)CN(C)C)cc1Nc1nc(Nc2cccc(F)c2C(N)=O)c2cc[nH]c2n1`, “inactive”.
`CCn1c(-c2nonc2N)nc2ccc(F)cc21`: the Potency result is “inactive”.
For `CC(C)c1ccc(-c2cc(-c3cn[nH]c3-c3ccccn3)ccn2)cc1`, the Potency result is “inactive”.
`Cc1nc(-c2ccccc2)n2nc(NCCCN3CCOCC3)ncc12`: the Potency result was “inactive”.
For the compound `C#Cc1cccc(Nc2ncnc3ccc(OCCCCNCCS(C)(=O)=O)cc23)c1`, the Potency result is “inactive”.
As for `COc1cc(C=NNc2ncnc3c2cnn3-c2ccccc2)ccc1O`, the Potency result was “inactive”.
Take `COC(=O)Nc1nc2ccc(Oc3ccc(NC(=O)Nc4cccc(C(=O)O)c4)cc3)cc2[nH]1`: the Potency is 116 nM (active).
Under `CCn1c(-c2nonc2N)nc2c(C#CCN)ncc(OCCCN)c21` stands “inactive”; under `CN1CCC(C(=O)Nc2n[nH]c3nnc(-c4ccccc4)cc23)CC1`, “inactive”.
On to `CCCNc1cccc(-n2ncc3c(NN=Cc4ccncc4)ncnc32)c1`, for which the Potency result is “inactive”.
The value for `COc1cc2c(cc1Nc1nc(Nc3ccsc3C(N)=O)c3cc[nH]c3n1)N(C(=O)CN(C)C)CCC2(C)C` was “inactive”.
